ZTA DNA inh: counter-screen for EBNA-1 inhibitors: inhibitors of Epstein-Barr virus ZTA; ZTA-DNA binding, fluorescence polarization; inhibition, % at 11 µM; actives 0.15% (n = 320,000); AID 2234; in the data active = inhibition above about 33%
dFosB activator: mouse delta FosB homodimer activation. P13346. purified delta FosB, TAMRA-CDK5 oligo fluorescence polarization; percent of positive-control signal above neutral wells. activation, % at 25 µM. actives 0.99% (n = 340,000). AID 493131;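 active = mean activation above about 17%, with every replicate also reaching it, limit read from the data, passing the limit was not always enough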
Rpn11 block: inhibitors of human proteasome Rpn11; actives 0.59% (n = 360,000); O00487; inhibition, % at 20 µM; human 26S proteasome, Ub4-pepOG fluorescence polarization; 20S core pre-blocked with epoxomicin; AID 588493;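 active = inhibition at 20 µM, scaled to each plate's controls, above about 33%, limit read from the data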
Target sequence (O00487 whole entry, looked up): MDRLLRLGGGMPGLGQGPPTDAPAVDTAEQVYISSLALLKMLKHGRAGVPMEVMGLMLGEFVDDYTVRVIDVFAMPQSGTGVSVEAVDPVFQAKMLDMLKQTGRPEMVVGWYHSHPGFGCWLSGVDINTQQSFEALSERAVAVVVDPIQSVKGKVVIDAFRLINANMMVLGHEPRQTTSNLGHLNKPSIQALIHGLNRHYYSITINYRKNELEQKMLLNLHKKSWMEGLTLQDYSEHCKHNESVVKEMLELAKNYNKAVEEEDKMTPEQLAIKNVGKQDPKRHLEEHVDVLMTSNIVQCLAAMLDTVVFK
EBNA-1 inh: blocks EBNA-1 binding to DNA | actives 0.34% (n = 300,000) | EBNA-1 DNA binding, fluorescence polarization | inhibition, % at 14.8 µM | AID 1950; in the data active = inhibition above about 28%
NR3A LBD binder: NR3A (human) ligand-binding domain modulation; NR3A LBD differential scanning fluorimetry, Tm shift; 0% = protein alone, 100% = glycine-bound protein; actives 2.5% (n = 340,000); Tm shift relative to glycine control, % at 25 µM;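 active = melting temperature shift of at least 10% of the positive control shift, at one fixed dose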
TPT1 inhibitor: blocks Candida albicans tRNA 2'-phosphotransferase | recombinant caTPT1, FP RNA substrate dephosphorylation | actives 0.81% (n = 300,000) | inhibition, % at 5 µM;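 active = inhibition above the mean of all tested compounds plus 3 SD, set per screening campaign, cut at about 24% in these data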;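 note: plate controls were DMSO alone for no effect and ferristatin control at 100 nM for full effect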
Starred values were filed as active, the others as inactive; . = no result shown. Only some compounds are listed: those with a hit (about 4.5% of all), similar ones and a draw of the others.

SMILES	ZTA DNA inh	dFosB activator	Rpn11 block	EBNA-1 inh	NR3A LBD binder	TPT1 inhibitor
Oc1ccccc1N1CCN(C(=S)Nc2ccc(SC(F)F)cc2)CC1	8	1	1	-9	-2	6
COC(=O)c1c(-c2ccc(SC)cc2)sc2ccc(OC)cc12	.	-11	-1	.	13*	.
COc1cccc(/C=C/C(=O)Nc2cccc(C(C)=O)c2)c1OC	15	-29	-3	7	15*	-1
CCc1nnc(NC(=O)c2ccc(-c3ccc(F)cc3)o2)s1	0	-9	-4	7	16*	0
CCOc1ccc(S(=O)(=O)N2CCOCC2)cc1NC(=O)CSCC(=O)Nc1ccc(C)cc1	-12	-12	0	-2	11*	-2
COc1cccc(NS(=O)(=O)c2ccc3[nH]cc(C(=O)NCCC(C)C)c(=O)c3c2)c1	-5	12	-4	-7	18*	-4
O=C(c1cnn2c(C(F)(F)F)cc(-c3ccco3)nc12)N1CCCCCC1	1	-4	-4	-8	11*	-3
O=C(O)c1cccnc1	9	3	0	-2	14*	1
CC(=O)N1CCC2(CC1)C(C#N)=C(N)OC1=C2C(=O)CC(C)(C)C1	-1	-4	0	1	1	2
COc1ccc(OC)c(NC(=O)c2ccc(OCC(=O)N3CCOCC3)c(OC)c2)c1	6	-8	2	-2	22*	-1
COc1ccc(-c2sc(Nc3ccc(F)c(F)c3F)nc2CCC(=O)NN)cc1	-22	-4	1	-6	-4	-5
CC(C)N1CC=C2C(C#N)=C(N)C(C#N)(C#N)C(c3ccccc3)C2C1 (stereo not given)	-11	-6	-95	-5	-1	-26
C#CCOCCOCCOCCNc1nc(N2CCN(C(=O)[C@H](CCCCN)n3cc([C@@H](N)C(C)CC)nn3)CC2)nc(N2CCN(C(=O)[C@H](Cc3cc4ccccc4[nH]3)n3cc([C@@H](N)CC(C)C)nn3)CC2)n1 (stereo not given in full)	-8	34*	23	0	-3	-3
O=C(Nc1ccc2nc(-c3ccco3)c(-c3ccco3)nc2c1)N1CCCCCC1	41*	.	.	24	-6	-1
Cc1ccc(C(=O)N2CCN(c3ccc(NC(=O)c4cc(C)cc(C)c4)cc3)CC2)cc1	.	-7	0	.	13*	.
N#CCC(=O)Nc1ccc(C(=O)OC(C(=O)Nc2ccc([N+](=O)[O-])cc2Br)c2ccccc2)cc1 (stereo not given)	.	-10	33	.	12*	.
CC1CN(C)CCC1OC(=O)c1ccccc1 (stereo not given)	.	2	0	.	1	.
COc1ccc(Nc2cccc(Cl)c2)c(C(=O)O)c1	-11	-2	2	-9	0	-4
CCc1ccccc1NCC(=O)Nc1ccc(Cl)c(C(F)(F)F)c1	16	4	-5	8	21*	-2
CC(=O)c1ccc(S(=O)(=O)N2CCN(S(=O)(=O)c3ccccc3C(F)(F)F)CC2)cc1	24	5	-7	0	-1	-3
Cc1ccccc1C(=O)NNC(=O)CSc1nnc(C)n1-c1ccccc1	-16	-2	-5	-11	0	-3
O=C(CN1C(=O)NC(Cc2c[nH]c3ccccc23)C1=O)Nc1cccc(S(=O)(=O)N2CCCCCC2)c1 (stereo not given)	-6	-3	-2	-1	16*	1
CC1CCN(S(=O)(=O)c2ccc(C(=O)OC(C)C(=O)N(C)C3CCCCC3)cc2)CC1 (stereo not given)	-13	-9	2	-8	15*	1
O=C(NCc1ccc(Cl)cc1)C(=O)NCC1OCCN1C(=O)c1ccc(Cl)cc1 (stereo not given)	7	3	-2	3	-2	-1
CCCCNC(=O)C1=C(N)C(C(=O)Nc2ccc(C)c(S(=O)(=O)N3CCCCC3)c2)SC1=Nc1ccc(C)cc1C (stereo not given)	-8	-17	2	27	24*	-4
SMILES	ZTA DNA inh	dFosB activator	Rpn11 block	EBNA-1 inh	NR3A LBD binder	TPT1 inhibitor
Cc1cc(NC(=O)/C=C/c2cccc(Cl)c2)n(-c2nc3ccccc3[nH]2)n1	-19	-12	-4	-4	11*	-3
CCN1CCN(S(=O)(=O)c2ccc(Oc3ccccc3OC)cc2)CC1	17	3	-4	-2	-1	1
CS(=O)(=O)c1ccc(S(=O)CC(=O)Oc2ccc(Cl)cc2)c([N+](=O)[O-])c1 (stereo not given)	-9	.	.	-9	0	0
CSc1ccccc1NC(=O)Nc1cccc(Cl)c1	-7	-5	6	4	10*	-1
CN1C(=O)/C(=C/c2ccccc2F)Sc2ccc(C(=O)N3CCCC3)cc21	-1	-5	-2	-5	1	2
CC(=O)Nc1ccc(S(=O)(=O)N2CCN=C2SCc2ccccc2C)cc1	-18	-8	-3	11	-5	1

Screening results (PubChem)
